Publication PMC11062922 (Nature Chemical Biology, 2023)
Where two headings read alike, the source gives them in different places.

What was measured:
Set-up in all cases: species or system human, MV4-11 + K-562 + COLO205 + SK-N-BE2 + OVCAR-8
CDK7 = settings: read-out: apparent Kd, n = 1
ERCC2 = settings: read-out: apparent Kd, n = 1
FER = settings: read-out: apparent Kd, n = 1
LATS1 = settings: read-out: apparent Kd, n = 1
MYLK3 = settings: read-out: apparent Kd; compound concentrations:100 nM and 1000 nM (sheet 'Samples'); n = 1
PLK4 = settings: read-out: apparent Kd, n = 1
PRKAA1 = settings: read-out: apparent Kd, n = 1
PRKCD = settings: read-out: apparent Kd, n = 1
PRKCQ = settings: read-out: apparent Kd, n = 1
PTK2B = settings: read-out: apparent Kd, n = 1
PTK2 = settings: read-out: apparent Kd, n = 1
RPS6KA6 = settings: read-out: apparent Kd, n = 1
STK10 = settings: read-out: apparent Kd, n = 1
TNK2 = settings: read-out: apparent Kd, n = 1
PRKD2 = settings: read-out: apparent Kd, compound concentrations: 100 nM and 1000 nM (sheet 'Samples'), n = 1
PRKD3 = settings: read-out: apparent Kd, compound concentrations: 100 nM and 1000 nM (sheet 'Samples'), n = 1
MARK4 = settings: read-out: apparent Kd, compound concentrations: 100 nM and 1000 nM (sheet 'Samples'), n = 1
CDKL5 = settings: read-out: apparent Kd; compound concentrations:100 nM and 1000 nM (sheet 'Samples'); n = 1
FLT3 = settings: read-out: apparent Kd; compound concentrations: 100 nM and 1000 nM (sheet 'Samples'), CATDS: 9.7213478094733505E-2; n = 1
DYRK1A = settings: read-out: apparent Kd, compound concentrations: 100 nM and 1000 nM (sheet 'Samples'), n = 1
[1] = compound concentrations:100 nM and 1000 nM (sheet 'Samples')

## NCCNS(=O)(=O)c1ccc(-c2ccnc3[nH]ccc23)cc1 [GSK977617A]
CDK7; [1]
  potency estimated from few doses: 159 nM
ERCC2; [1]
  potency estimated from few doses: 203 nM
FER; [1]
  potency estimated from few doses: 238 nM
LATS1; [1]
  potency estimated from few doses: 121 nM
MYLK3
  potency estimated from few doses: 996 nM
PLK4; [1]
  potency estimated from few doses: 584 nM
PRKAA1; [1]
  potency estimated from few doses: 453 nM
PRKCD; [1]
  potency estimated from few doses: 1080 nM
PRKCQ; [1]
  potency estimated from few doses: 1950 nM
PTK2B; [1]
  potency estimated from few doses: 335 nM
PTK2; [1]
  potency estimated from few doses: 343 nM
RPS6KA6; [1]
  potency estimated from few doses: 373 nM
STK10; [1]
  potency estimated from few doses: 2400 nM
TNK2; [1]
  potency estimated from few doses: 233 nM

## Fc1ccc(-c2c(-c3ccncc3)[nH]c3cccnc23)cc1 [RO1153853-000]
PRKD2; CATDS: 5.7434995830704397E-2
  potency estimated from few doses: 1020 nM
PRKD3; CATDS: 5.1990975037574202E-2
  potency estimated from few doses: 1420 nM

## CCn1c(-c2nonc2N)nc2c(C#CC(C)(C)O)nc(OCCN)cc21.CCn1c(-c2nonc2N)nc2c(C#CC(C)(C)O)nc(OCCN)cc21.Cl.Cl [GSK902056A]
LATS1; [1]
  potency estimated from few doses: 70.2 nM
PRKCD; [1]
  potency estimated from few doses: 373 nM
PRKCQ; [1]
  potency estimated from few doses: 50.9 nM

## CCn1c(-c2nonc2N)nc2c(-c3ccccc3)ncc(OCCCN)c21.CCn1c(-c2nonc2N)nc2c(-c3ccccc3)ncc(OCCCN)c21.O=C(O)C(F)(F)F.O=C(O)C(F)(F)F [GSK260205A]
LATS1; compound concentrations: 100 nM and 1000 nM (sheet 'Samples'), CATDS: 3.5695697906411097E-2
  potency estimated from few doses: 734 nM
PRKCD; compound concentrations: 100 nM and 1000 nM (sheet 'Samples'), CATDS: 3.0969413640761199E-2
  potency estimated from few doses: 1160 nM
PRKD2; CATDS: 3.1729313210787799E-2
  potency estimated from few doses: 1070 nM
PRKD3; CATDS: 2.8953203938898799E-2
  potency estimated from few doses: 1510 nM

## Cl.Nc1c(C(=O)c2cccc(C#CCN3CCCCC3)c2)cnn1-c1ccc(F)cc1 [RO1154461-001]
CDK7; compound concentrations: 100 nM and 1000 nM (sheet 'Samples'), CATDS: 4.6552483673456102E-2
  potency estimated from few doses: 74.1 nM
ERCC2; compound concentrations: 100 nM and 1000 nM (sheet 'Samples'), CATDS: 5.2130998617594002E-2
  potency estimated from few doses: 63.2 nM
FER; compound concentrations: 100 nM and 1000 nM (sheet 'Samples'), CATDS: 4.9023130772968097E-2
  potency estimated from few doses: 68.9 nM
LATS1; compound concentrations: 100 nM and 1000 nM (sheet 'Samples'), CATDS: 1.0207334677420601E-2
  potency estimated from few doses: 1780 nM
MARK4; CATDS: 1.0984902394488599E-2
  potency estimated from few doses: 1350 nM
PLK4; compound concentrations: 100 nM and 1000 nM (sheet 'Samples'), CATDS: 1.52727578092353E-2
  potency estimated from few doses: 534 nM
PRKAA1; compound concentrations: 100 nM and 1000 nM (sheet 'Samples'), CATDS: 1.6696552241267201E-2
  potency estimated from few doses: 436 nM
PRKCQ; compound concentrations: 100 nM and 1000 nM (sheet 'Samples'), CATDS: 1.06314955132201E-2
  potency estimated from few doses: 1520 nM
PRKD3; CATDS: 9.8039284052072601E-3
  potency estimated from few doses: 2110 nM
PTK2B; compound concentrations: 100 nM and 1000 nM (sheet 'Samples'), CATDS: 4.70772148713983E-2
  potency estimated from few doses: 72.9 nM
PTK2; compound concentrations: 100 nM and 1000 nM (sheet 'Samples'), CATDS: 1.89593095974224E-2
  potency estimated from few doses: 333 nM
RPS6KA6; compound concentrations: 100 nM and 1000 nM (sheet 'Samples'), CATDS: 1.98632860807328E-2
  potency estimated from few doses: 303 nM
STK10; compound concentrations: 100 nM and 1000 nM (sheet 'Samples'), CATDS: 1.0028252220669101E-2
  potency estimated from few doses: 1910 nM
TNK2; compound concentrations: 100 nM and 1000 nM (sheet 'Samples'), CATDS: 5.6879237534392203E-2
  potency estimated from few doses: 56.1 nM

## CC(C)N1CCC(n2cnc(-c3ccc(F)cc3)c2-c2ccnc(N)n2)CC1 [SB-223132]
CDK7; [1]
  potency estimated from few doses: 310 nM
CDKL5
  potency estimated from few doses: 1520 nM
ERCC2; [1]
  potency estimated from few doses: 206 nM
FER; [1]
  potency estimated from few doses: 358 nM
PLK4; [1]
  potency estimated from few doses: 757 nM
PRKAA1; [1]
  potency estimated from few doses: 631 nM
PTK2B; [1]
  potency estimated from few doses: 378 nM
PTK2; [1]
  potency estimated from few doses: 433 nM
RPS6KA6; [1]
  potency estimated from few doses: 466 nM
STK10; [1]
  potency estimated from few doses: 2020 nM
TNK2; [1]
  potency estimated from few doses: 374 nM

## CCn1c(-c2nonc2N)nc2c(C#CC(C)(C)O)nc(OCCNC)cc21.Cl [GSK949675A]
LATS1; [1]
  potency estimated from few doses: 401 nM
PRKCQ; [1]
  potency estimated from few doses: 1680 nM

## CN(c1ccc(NC(=O)N2CCN(CCCN3CCOCC3)CC2)cc1)c1ccnc(Nc2ccc(CS(C)(=O)=O)cc2)n1.Cl [GW830899A]
CDK7; compound concentrations: 100 nM and 1000 nM (sheet 'Samples'), CATDS: 3.2126813899460802E-2
  potency estimated from few doses: 560 nM
ERCC2; compound concentrations: 100 nM and 1000 nM (sheet 'Samples'), CATDS: 3.5571834197337601E-2
  potency estimated from few doses: 471 nM
FER; compound concentrations: 100 nM and 1000 nM (sheet 'Samples'), CATDS: 2.4500715622852599E-2
  potency estimated from few doses: 940 nM
FLT3
  potency estimated from few doses: 119 nM
MARK4; CATDS: 2.1363637318540001E-2
  potency estimated from few doses: 1290 nM
PRKAA1; compound concentrations: 100 nM and 1000 nM (sheet 'Samples'), CATDS: 2.4895545924416802E-2
  potency estimated from few doses: 909 nM
PRKCQ; compound concentrations: 100 nM and 1000 nM (sheet 'Samples'), CATDS: 2.35958557762035E-2
  potency estimated from few doses: 1020 nM
PTK2; compound concentrations: 100 nM and 1000 nM (sheet 'Samples'), CATDS: 2.9725199889124199E-2
  potency estimated from few doses: 643 nM
TNK2; compound concentrations: 100 nM and 1000 nM (sheet 'Samples'), CATDS: 3.2652944878228798E-2
  potency estimated from few doses: 544 nM

## CONC1=NC(=O)/C(=C/c2ccc3ncccc3c2)S1 [RO4613269-000]
DYRK1A; CATDS: 0.14801064181583801
  potency estimated from few doses: 1100 nM

## O=C1N=C(Nc2ccccc2)S/C1=C\c1ccc2ncccc2c1 [RO4493940-000]
DYRK1A; CATDS: 0.176247651150404
  potency estimated from few doses: 1930 nM
